Measured values reported in the supplement of paper PMC6555819.

How the values were obtained:
Experiment in all cases: PBM binding z-score (relative to random genomic background probes); higher = stronger binding; sequences stand for … in GC…GCGATTGACAGCGTAGAATGAAGG
[1] = system: RARb homodimer (NR concentration 270 nM)
Procedure, shortened: (§1)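 For binding z-scores, the reference was random background probes on custom Agilent 4×180K protein-binding microarrays. These arrays were incubated 1 h with ligand-free nuclear receptor dimers in PBS pH 7.4, 2% milk, 0.02% Triton X-100, 1 mM DTT, 0.2 mg/mL BSA and 0.4 mg/ml salmon testes DNA. Fluorescence was scanned after antibody detection of each partner (one per run) and regression-normalized.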

[2] = system: RARg:RXRa (NR concentration 270 nM, RXRa partner concentration 90 nM)
Procedure, shortened: as §1

[3] = system: RARg homodimer (NR concentration 270 nM)
Procedure, shortened: as §1

[4] = system: RXRa DBDmut IVT, anti-RXR (DBD mutation: RXRa K156A/R161A, NR concentration 90 nM)
Procedure, shortened: as §1

[5] = system: RXRa homodimer (NR concentration 180 nM)
Procedure, shortened: as §1

[6] = system: THRa:RXRa (NR concentration 90 nM, RXRa partner concentration 90 nM)
Procedure, shortened: as §1

[7] = system: THRa homodimer (NR concentration 90 nM)
Procedure, shortened: as §1

[8] = system: VDR homodimer (NR concentration 270 nM)
Procedure, shortened: as §1

Sequence	PBM binding z-score [1]	PBM binding z-score [2]	PBM binding z-score [3]	PBM binding z-score [4]	PBM binding z-score [5]	PBM binding z-score [6]	PBM binding z-score [7]	PBM binding z-score [8]
CTCGAAAGGTCGGTTGAGGTGAGTATACGGATAA	2.15	2.63	2.54	0.556	1.95	5.09	1.33	0.68
CCTACTGGGCCCAAGGTCATTGATTCCAATGCTC	3.52	2.64	2.42	0.382	2.82	3.22	2.76	2.48
GTACCAAGGTGAATGGGTCGTTGATGAGTAGGCG	1.33	1.28	0.93	-0.402	1.08	1.74	0.777	0.187
CCTTACGGGTCACACCAGGTTATAGCATCGGAGT	3.26	4.99	4.64	1.32	5.18	5.22	0.963	1.61
CCTAGCAGGCCAATCTGGGTCAGTCAAGGCTTGA	1.82	0.465	1.02	-0.281	-0.197	2.97	-0.159	-0.52
CCTAGCAGGCCAATCTGGGTCTCTCAAGGCTTGA	-0.52	-0.494	-0.505	-0.243	-0.68	0.975	-0.574	-0.65
AGAATGAGGTTATTAAGATCAGGGAATTGCGGTC	1.05	1.17	0.93	1.91	1.89	2.18	0.599	0.931
CGAACGAGGGCATGAGTTGATAGCAAATGCCGAT	0.843	1.54	2	2.58	1.17	1.48	-0.132	2.02
CTACCAAGGTGAACAAGGTCGGTGATTACTATTC	1.6	1.22	1.42	0.135	1.23	2.66	1.27	0.361
TCATATAGGTAAAAGGCGAAAGTCGGTGTGGTAA	-0.139	0.0161	-0.195	1.51	0.665	-0.0856	-0.0858	0.0813
CCTGCTAGGTCAATGGTCACCTAAAGCAGCTCGC	3.18	3.72	4.05	2.07	2.43	2.78	1.32	0.427
CCAGACAGGTGAGAACGTAACTCAGCCTCGATTA	0.118	0.404	0.33	0.242	0.378	-0.0328	0.361	0.202
GCTATTAGTTGCAAGGGCAACCGAATGATTCTCG	1.12	0.13	0.552	0.914	0.35	0.666	0.326	0.363
CCTTACGGGTCACGAGGTTATATCACGACGAGCG	3.93	6.16	5.48	1.94	7.11	3.77	1.34	2.09
TCTTGTAAATCAAGCAGGTTAAGAAAGCCTGAGT	0.102	0.0304	-0.176	0.73	0.26	0.147	-0.571	-0.0324
AATACAGGGTCATCGTAGGCCTGAGTACGCACAG	3.36	5.59	4.89	3.34	6.77	4.2	1.25	3.73
ACTCGGAGGACAAAGGTCCGAGCTACGCCAGTGA	0.57	0.663	0.927	0.364	0.0174	0.646	-0.259	-0.261
CCTCGGAAGACAGAAGGTCAGAGCTGTCCGCTTT	3.01	2.34	2.32	0.101	1.83	1.56	-0.133	0.00286
ATCTCTAGGTAAAAGTTCAATGAATCCCGAGGAT	3	2.3	2.41	1.29	2.4	1.71	0.132	2.73
GCTTACTGGTCAAAGGTTATAGCATGAATAGAAT	1.78	3.91	1.68	0.714	4.35	1.87	-0.137	0.435
TCTTGTAGATCAACAGGATGTTAAGAAAGATCGA	-0.63	0.136	0.033	0.72	0.385	-0.148	-0.851	-0.332
TCAGACAGGTGAAGGTATCTCAGGTACGCAGTCG	0.873	0.518	0.586	1.55	0.95	1.2	0.503	0.113
CTACCACGGTGAACAAGGTCGTTGATTACTATTC	1.3	0.591	0.651	1.04	0.823	1.93	1.4	2.12
GCTCGCAGGCCATTTGGGTCACTCAATGACGGGC	1.93	1.23	1.41	0.0952	0.671	1.93	0.651	0.416
GCCGCTAGGTCAACTGATGGTCAGCTAAAGCTCG	3.66	5.19	5.22	1.45	2.97	2.97	0.878	-0.321
TCGAGTAGGTTAGGGGCATTCATAATGGCGTCGA	0.847	0.406	0.583	0.422	0.801	0.804	0.251	0.868
GCTAGTTGGTCAGTAAAAGGTCACCCACCGGTCG	5.12	5.56	4.94	-0.12	5.13	3.42	1.89	1.26
GCTCGTAGATCAAGGTTAAGAAAGACTAAGCTAA	-0.0448	0.0431	-0.0396	-0.285	0.709	0.978	-0.631	-0.34
